Outcome and AC50 data for 38 molecules are collected here from PubChem BioAssay (EPA / NIEHS).

By AC50 is commonly meant the concentration at which the activity in the assay is half-maximal.

Each structure is given as a SMILES string. “And” between values parts separate entries of the source, which are not always exact repeats. Equal values may be shown once. Records with an inconclusive call do not appear. Some compounds were tested as several samples or in several runs, with calls that do not always agree. The source made the active and inactive calls. How the source made its calls: active means hit-call score of the fitted dose curve at least 0.9, where 1 is the maximum; inconclusive means response in the unintended direction; inactive means score below 0.9.

Read-out in the assay: Cytochrome P450 2B6 (Homo sapiens) (UniProt P20813)
Nature of the assay: CLD_CYP2B6_24hr: CellzDirect (CLD) Gene Expression Assay for xenobiotic metabolism (CYP2B6) at 24 hours (AID 2283686). Here is the method:
CLD_24hr is a cell-based, multiplexed-readout assay that uses hepatocyte, a human liver primary cell, with measurements taken at 24 hours after chemical dosing in a 96-well plate.CLD_CYP2B6_24hr is one of 16 assay component(s) measured or calculated from the CLD_24hr assay. It is designed to make measurements of mRNA induction, a form of inducible reporter, as detected with chemiluminescence signals by Quantitative Nuclease Protection Assay (qNPA) technology.Data from the assay component CLD_CYP2B6_24hr was analyzed at the endpoint, CLD_CYP2B6_24hr, in the positive analysis fitting direction relative to DMSO as the negative control and baseline of activity. Using a type of inducible reporter, gain-of-signal activity can be used to understand changes in the reporter gene as they relate to the gene CYP2B6. Furthermore, this assay endpoint can be referred to as a primary readout. To generalize the intended target to other relatable targets, this assay endpoint is annotated to the cyp intended target family, where subfamily is xenobiotic metabolism.
Human hepatocyte cultures were treated daily for two consecutive days with fresh dosing solutions containing appropriate concentrations of the 320 ToxCast chemicals (chemical identities were blinded to CellzDirect and other ToxCast collaborators), vehicle control (0.2% DMSO), and positive control inducers as summarized in Table 1. Due to the large number of treatment groups and chemicals examined, the ToxCast chemicals were divided into two groups (spanning two independent cultures of hepatocytes from separate donor preparations (Hu778: ToxCast plates 1 and 2; Hu776: ToxCast plates 3 and 4). Each preparation of human hepatocyte cultures was treated with respective vehicle control, medium only control, set of six positive controls/reference chemicals for the five hepatic receptor pathways, and a subset of eight of the ToxCast chemicals (indoxacarb, pyrithiobac-sodium, norflurazon, cyhalofop-butyl, methomyl, thiram, acetochlor, and propiconazole). These replicate data, coupled with internal replicates designed within the blinded ToxCast chemical library, provided additional data to evaluate interindividual differences between hepatocyte preparations and their potential impact on chemical profiles.Cell morphology and integrity were evaluated using phase-contrast microscopy as an indicator of hepatocyte cell health (Tyson & Green, 1987). Cultures for each treatment group (i.e., media, vehicle [0.2% DMSO], positive control inducers [multiple concentrations], and the ToxCast chemicals [multiple concentrations]) were observed and cell morphology was assessed relative to vehicle control cultures at each harvest time point (0, 6, 24, or 48 h). […] Images were evaluated at the conclusion of the study to assess changes in cell integrity and account for the effects of chemical exposure on uncharacteristic changes in concentration-dependent gene expression profiles. The results from these determinations of apparent cytotoxicity were annotated (yes/no) alongside the corresponding qNPA data for reference.At the conclusion of each treatment period, hepatocyte cultures (96-well) were washed with 1 volume of HBSS, lysed by addition of 25 ul ArrayPlate lysis buffer (HTG, Tucson, AZ), and 70 ul/well of Denaturation Oil, denatured by incubation at 95C for 10 min, and frozen at approximately -70C until analysis by nuclease protection assay (qNPA) (Roberts et al., 2007). For qNPA analysis, cell lysates were thawed at 50C for approximately 30 min, qNPA probes were added, and samples were incubated at 95C for 10 min to begin the detection process by denaturing the target RNA, dissociating the duplexes and secondary structure hybridization. At the conclusion of the hybridization period, S1 nuclease reagent was added to each sample to digest all nonprotected nucleotides at 50C for 60-90 min. […]
Regarding `CC(Oc1ccc(Cl)cc1Cl)C(=O)O` (stereo not given), the result was inactive. On to `Oc1ccccc1-c1ccccc1`, for which the AC50 is 6.24 µM (active).

For `CCOP(=S)(OCC)SCn1c(=O)oc2cc(Cl)ccc21`, the AC50 is 3.97 µM (active). In the case of `CCOC(=O)CC(SP(=S)(OC)OC)C(=O)OCC` (stereo not given), the result was inactive. In the case of `OC(c1ccc(Cl)cc1)(c1cncnc1)c1ccccc1Cl` (stereo not given), the AC50 was 1.24 µM (active).

With `CCON=C(CC)C1=C(O)CC(c2c(C)cc(C)cc2C)CC1=O` (stereo not given), the call was inactive.

Turning to `CCCCOC(=O)c1ccccc1C(=O)OCCCC`, the result was inactive and the AC50 was 5.33 µM (active). In the case of `COc1nc(C)nc(NC(=O)NS(=O)(=O)c2ccccc2CCC(F)(F)F)n1`, the AC50 was 3.4 µM (active) and 5.71 µM (active) and 908 nM (active). On the same count and under the same terms, with `CC1COC(Cn2cncn2)(c2ccc(Oc3ccc(Cl)cc3)cc2Cl)O1` (stereo not given) the figure was 0.000442 µM (active).

`O=C(O)c1nc(Cl)ccc1Cl`: the result was inactive. Same read-out and setting: with `COC(=O)C=C(C)OP(=O)(OC)OC` the entry was “inactive”. For `Cc1c(F)c(F)c(COC(=O)C2C(/C=C(\Cl)C(F)(F)F)C2(C)C)c(F)c1F` (stereo not given), the AC50 is 20 µM (active). `CCCCNC(=O)n1c(NC(=O)OC)nc2ccccc21`: the molecule was classed as inactive.

`CNC(=O)ON=CC(C)(C)SC`: the molecule was called inactive. Regarding `C=CC1(C)OC(=O)N(c2cc(Cl)cc(Cl)c2)C1=O` (stereo not given), the AC50 is 7.15 µM (active). As to `N#Cc1nn(-c2c(Cl)cc(C(F)(F)F)cc2Cl)c(N)c1S(=O)C(F)(F)F` (stereo not given), the AC50 is 1.9 µM (active).

Consider `CCNc1nc(Cl)nc(NCC)n1`, for which the AC50 is 9.74 µM (active).

As to `COC(=O)c1ccccc1C(=O)OC`, the call was inactive.

On to `CCNc1nc(Cl)nc(NC(C)C)n1`, for which the AC50 is 3.92 µM (active). As for `O=C(O)COc1nc(Cl)c(Cl)cc1Cl`, the molecule was called inactive. Take `CCOC(=O)C(Cl)Cc1cc(-n2nc(C)n(C(F)F)c2=O)c(F)cc1Cl` (stereo not given): the AC50 is 6.33 µM (active). Regarding `CC1=C(C(=O)Nc2ccccc2)SCCO1`, the AC50 was 6 µM (active). As to `CCCCC(CC)COC(=O)c1ccccc1C(=O)OCC(CC)CCCC` (stereo not given), the outcome was inactive. Consider `COC(=O)C(C)Oc1ccc(Oc2ccc(Cl)cc2Cl)cc1` (stereo not given), for which the AC50 was 20 µM (active) and 34.6 µM (active); the molecule was classed as inactive. Turning to `C#CCOS(=O)OC1CCCCC1Oc1ccc(C(C)(C)C)cc1` (stereo not given), the AC50 is 3.2 µM (active).

On to `COc1ccc(C(c2ccc(OC)cc2)C(Cl)(Cl)Cl)cc1`, for which the AC50 is 7.11 µM (active). For `COP(=S)(OC)Oc1nc(Cl)c(Cl)cc1Cl`, the AC50 was 5.02 µM (active).

Take `CCc1nn(C)c(C(=O)NCc2ccc(C(C)(C)C)cc2)c1Cl`: the result was inactive. Same read-out and setting: as for `Fc1ccc(Oc2ccnc3cc(Cl)cc(Cl)c23)cc1`, the entry is “inactive”. As for `CC(C)Oc1cc(-n2nc(C(C)(C)C)oc2=O)c(Cl)cc1Cl`, the AC50 is 0.829 µM (active). Regarding `C=CCC1=C(C)C(OC(=O)C2C(C=C(C)C)C2(C)C)CC1=O` (stereo not given), the outcome was inactive.

With `CCCC1COC(Cn2cncn2)(c2ccc(Cl)cc2Cl)O1` (stereo not given), the AC50 was 0.668 µM (active). Take `COC(=O)N(OC)c1ccccc1COc1ccn(-c2ccc(Cl)cc2)n1`: the molecule was called inactive. Still for that read-out and setting: with `COc1cnc(OC)n2nc(NS(=O)(=O)c3c(OCC(F)F)cccc3C(F)(F)F)nc12` the entry was “inactive”.

In the case of `C=CCC1=C(C)[C@@H](OC(=O)[C@@H]2[C@@H](C=C(C)C)C2(C)C)CC1=O`, the AC50 is 20 µM (active). Consider `CCOc1cc(Oc2ccc(C(F)(F)F)cc2Cl)ccc1[N+](=O)[O-]`, for which the outcome was inactive. Turning to `CON(C)C(=O)Nc1ccc(Cl)c(Cl)c1`, the AC50 was 0.735 µM (active). Take `CC(C)C1(C)N=C(c2nc3ccccc3cc2C(=O)O)NC1=O` (stereo not given): the result was inactive.
